Source: the supplement of paper PMC7156485
± gives the standard deviation of the averaged measurements.

These compounds were tested on TDF (assay: cell number relative to DMSO (% of DMSO); higher = more cells (less growth inhibition / toxicity)). Details: concentration: 10 µM; 24 h.
Outline: (§1)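 Six fields per well were imaged at ×10 after the cells were fixed in 3.7% formaldehyde and stained with a rabbit anti-H1.0 antibody, an AlexaFluor 647 secondary and DAPI. The HCC1569 and TDF cells had been plated at 800 per well in 384-well plates (RPMI, 10% FBS) and treated in triplicate with compounds at 10 µM for 24 h at 37 °C. The values are the median of replicates of H1.0 nuclear intensity or cell number, as percent of the plate control. Smoothing for positional effects was applied to HCC1569 data.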
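For H1.0 immunofluorescence intensity relative to DMSO in this document: TDF is a line of transformed human dermal fibroblasts of mesenchymal origin.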
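For cell number relative to DMSO in this document: TDF denotes transformed human dermal fibroblasts of mesenchymal origin.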

Q: Cl.O=C(N[C@H]1CN2CCC1CC2)c1c[nH]c2ccsc2c1=O was tested. Which cell number did it give?
A: 94.7

Q: How did the cell number turn out when CCn1cnc2c(Nc3cccc(Cl)c3)nc(NC3CCCCC3N)nc21 (centres undefined) was run?
A: 13.5

Q: Which cell number does the source give for NC(Cn1oc(=O)[nH]c1=O)C(=O)O (centres undefined) [Quisqualic acid] here?
A: 94.9

Q: COc1ccc(O)c(C(C)(C)C)c1 was tested. Which cell number did it give?
A: 107

Q: How did the cell number turn out when CCC(C)C1OC2(C=CC1C)CC1CC(CC=C(C)C(OC3CC(OC)C(OC4CC(OC)C(O)C(C)O4)C(C)O3)C(C)C=CC=C3COC4C(O)C(C)=CC(C(=O)O1)C34O)O2 (centres undefined) [Abamectin] was run?
A: 94.4

Q: CC(C)NCC(O)c1ccc(N)c(C#N)c1 (centres undefined) [Cimaterol] was tested. Which cell number did it give?
A: 108

Q: With CNC1CC(c2ccc(Cl)c(Cl)c2)c2ccccc21.Cl (centres undefined) [Indatraline hydrochloride] as the compound, how does the cell number read?
A: 85.9

Q: How did the cell number turn out when CC(C)CC1C(=O)N2CCCC2C2(O)OC(NC(=O)C3C=C4c5cccc6[nH]c(Br)c(c56)CC4N(C)C3)(C(C)C)C(=O)N12.CS(=O)(=O)O (single isomer, unassigned; (+)) [(+)-Bromocriptine methanesulfonate] was run?
A: 103

Q: How did the cell number turn out when CC1CCC2C(C)C(=O)OC3OC4(C)CCC1C32OO4 (centres undefined) [Artemesinin] was run?
A: 97.4 ± 2.2

Q: Which cell number does the source give for Cc1sc2c(c1C)C(c1ccc(Cl)cc1)=N[C@@H](CC(N)=O)c1nnc(C)n1-2 here?
A: 67.9

Q: CCCN1CC(CSC)CC2c3cccc4[nH]cc(c34)CC21.CS(=O)(=O)O (centres undefined) [Pergolide methanesulfonate] was tested. Which cell number did it give?
A: 98.2

Q: For CN1Cc2c(ccc3c2OCO3)C2C(O)Cc3cc4c(cc3C21)OCO4 (single isomer, unassigned; (+)) [(+)-Chelidonine], which cell number is on record?
A: 7.56

Q: Which cell number does the source give for CC1(CO)C(O)CCC2(C)C1CCC1CC3CC12CCC3(O)CO (centres undefined) [Aphidicolin] here?
A: 55.2

Q: Which cell number does the source give for CC(C)c1cc2c(c(O)c1O)C1(C(=O)O)CCCC(C)(C)C1CC2 (centres undefined) [Carnosic acid] here?
A: 99.9

Q: Which cell number does the source give for Cl.Oc1ccc2c3c1OC1C(O)CCC4(O)C(C2)N(CC2CCC2)CCC314 (centres undefined) [Nalbuphine hydrochloride] here?
A: 104

The compounds below were run on TDF (assay: H1.0 immunofluorescence intensity relative to DMSO (% of DMSO); higher = stronger H1.0 induction, active = 120 or more). Details: concentration: 10 µM; 24 h.
Outline: as §1

Q: For CNCCc1ccc(O)c(O)c1.Cl [N-Methyldopamine hydrochloride], which H1.0 immunofluorescence intensity is on record?
A: 95.3 (inactive)

Q: Which H1.0 immunofluorescence intensity does the source give for NC1(C(=O)O)CCC(C(=O)O)C1 (mixture of isomers) here?
A: 96.5 (inactive)

Q: For CC1OCC(C[N+](C)(C)C)O1.[I-] (single isomer, unassigned; (+)) [(+)-cis-Dioxolane iodide], which H1.0 immunofluorescence intensity is on record?
A: 96 (inactive)

Q: For CN(C)C(=O)C(CCN1CCC(O)(c2ccc(Cl)cc2)CC1)(c1ccccc1)c1ccccc1.Cl [Loperamide.HCl], which H1.0 immunofluorescence intensity is on record?
A: 97.6 (inactive)

Q: With COc1ccc(Cc2nccc3cc(OC)c(OC)cc23)cc1OC.Cl [Papaverine hydrochloride] as the compound, how does the H1.0 immunofluorescence intensity read?
A: 102 (inactive)

Q: Which H1.0 immunofluorescence intensity does the source give for CCCN(CCC)C1CCc2cccc(O)c2C1 (racemic) here?
A: 98 (inactive)

Q: COC(C(=O)C(O)C(C)O)C1Cc2cc3cc(OC4CC(OC5CC(O)C(OC)C(C)O5)C(OC(C)=O)C(C)O4)c(C)c(O)c3c(O)c2C(=O)C1OC1CC(OC2CC(OC3CC(C)(O)C(OC(C)=O)C(C)O3)C(O)C(C)O2)C(O)C(C)O1 (centres undefined) [Chromomycin A3] was tested. Which H1.0 immunofluorescence intensity did it give?
A: 175 (active)

Q: How did the H1.0 immunofluorescence intensity turn out when CCCN1CCCC2Cc3[nH]ncc3CC21.Cl (single isomer, unassigned; (-)) [(-)-Quinpirole hydrochloride] was run?
A: 87.5 (inactive)

Q: Which H1.0 immunofluorescence intensity does the source give for CC(C)N(CCC(C(N)=O)(c1ccccc1)c1ccccn1)C(C)C.O=P(O)(O)O (centres undefined) [Disopyramide phosphate] here?
A: 97.6 (inactive)

Q: How did the H1.0 immunofluorescence intensity turn out when CCCCCCCCCCCCCCCCOCC(O)COP(=O)([O-])OCC[N+](C)(C)C (centres undefined) was run?
A: 97.4 (inactive)

Q: For Cc1ccc2c(c1)C1(CCN(CCc3nc(-c4ccccc4)oc3C)CC1)OC(=O)N2, which H1.0 immunofluorescence intensity is on record?
A: 107 (inactive)

Q: C=C(C)C1C2OC(=O)C1C1(O)CC3OC34C(=O)OC2C14C (centres undefined) [Picrotoxinin] was tested. Which H1.0 immunofluorescence intensity did it give?
A: 95.4 (inactive)

Q: Which H1.0 immunofluorescence intensity does the source give for COC1=CC(=O)OC(C=Cc2ccc3c(c2)OCO3)C1 (centres undefined) [Methysticin] here?
A: 90.6 (inactive)

Q: With COc1ccc2c(c1O)-c1c(OC)c(OC)cc3c1C(C2)N(C)CC3.Cl (single isomer, unassigned; (+)) [(+)-Isocorydine hydrochloride] as the compound, how does the H1.0 immunofluorescence intensity read?
A: 94.5 (inactive)

Q: For CC(N)C(O)c1ccccc1 (centres undefined) [Phenylpropanolamine], which H1.0 immunofluorescence intensity is on record?
A: 100 (inactive)

Q: How did the H1.0 immunofluorescence intensity turn out when CC1OC(=O)C(C(C)C)NC(=O)C(C(C)C)OC(=O)C(C(C)C)NC(=O)C(C)OC(=O)C(C(C)C)NC(=O)C(C(C)C)OC(=O)C(C(C)C)NC(=O)C(C)OC(=O)C(C(C)C)NC(=O)C(C(C)C)OC(=O)C(C(C)C)NC1=O (centres undefined) [Valinomycin] was run?
A: 108 (inactive)

Q: For Cc1ncc(CNC(=O)N(CCCl)N=O)c(N)n1.Cl [Nimustine hydrochloride], which H1.0 immunofluorescence intensity is on record?
A: 104 (inactive)

Q: O=[N+]([O-])c1ncc[nH]1 [Azomycin] was tested. Which H1.0 immunofluorescence intensity did it give?
A: 97.8 (inactive)

Q: Which H1.0 immunofluorescence intensity does the source give for CC1CCC2C(C)C3CCC4(O)C(CC5C4CC(=O)C4CC(=O)CCC45C)C3CN2C1 (centres undefined) [Sevedindione] here?
A: 91.7 (inactive)

Q: How did the H1.0 immunofluorescence intensity turn out when CNC(=O)OCC[N+](C)(C)C.[Cl-] [Methylcarbamylcholine chloride] was run?
A: 99.2 (inactive)

Q: CCCN1CCOC2c3cc(O)ccc3OCC21.Cl (stereo not drawn) [S(+)-PD 128,907 hydrochloride] was tested. Which H1.0 immunofluorescence intensity did it give?
A: 93.3 (inactive)

Q: Which H1.0 immunofluorescence intensity does the source give for CC(C)(O)C1C2OC(=O)C1C1(O)CC3OC34C(=O)OC2C14C (centres undefined) [Picrotonin] here?
A: 97.2 (inactive)

Q: For CC12CCC3C(CCC4=CC(=O)CCC43C)C1CCC2=O (centres undefined) [4-Androstene-3,17-dione], which H1.0 immunofluorescence intensity is on record?
A: 101 (inactive)

Q: CN(C(=O)Cc1ccc(Cl)c(Cl)c1)C(CN1CCCC1)c1cccc(OCC(=O)O)c1.Cl (centres undefined) [ICI 204,448 hydrochloride] was tested. Which H1.0 immunofluorescence intensity did it give?
A: 89.4 (inactive)

Q: With Cl.O=C(N[C@H]1CN2CCC1CC2)c1c[nH]c2ccsc2c1=O as the compound, how does the H1.0 immunofluorescence intensity read?
A: 98.3 (inactive)

Q: With CCn1cnc2c(Nc3cccc(Cl)c3)nc(NC3CCCCC3N)nc21 (centres undefined) as the compound, how does the H1.0 immunofluorescence intensity read?
A: 141 (active)

Q: For NC(Cn1oc(=O)[nH]c1=O)C(=O)O (centres undefined) [Quisqualic acid], which H1.0 immunofluorescence intensity is on record?
A: 102 (inactive)

Q: With COc1ccc(O)c(C(C)(C)C)c1 as the compound, how does the H1.0 immunofluorescence intensity read?
A: 94.5 (inactive)

Q: Which H1.0 immunofluorescence intensity does the source give for CCC(C)C1OC2(C=CC1C)CC1CC(CC=C(C)C(OC3CC(OC)C(OC4CC(OC)C(O)C(C)O4)C(C)O3)C(C)C=CC=C3COC4C(O)C(C)=CC(C(=O)O1)C34O)O2 (centres undefined) [Abamectin] here?
A: 101 (inactive)

Q: For CC(C)NCC(O)c1ccc(N)c(C#N)c1 (centres undefined) [Cimaterol], which H1.0 immunofluorescence intensity is on record?
A: 87.7 (inactive)

Q: With CNC1CC(c2ccc(Cl)c(Cl)c2)c2ccccc21.Cl (centres undefined) [Indatraline hydrochloride] as the compound, how does the H1.0 immunofluorescence intensity read?
A: 110 (inactive)

Q: Which H1.0 immunofluorescence intensity does the source give for CC(C)CC1C(=O)N2CCCC2C2(O)OC(NC(=O)C3C=C4c5cccc6[nH]c(Br)c(c56)CC4N(C)C3)(C(C)C)C(=O)N12.CS(=O)(=O)O (single isomer, unassigned; (+)) [(+)-Bromocriptine methanesulfonate] here?
A: 96.3 (inactive)

Q: For CC1CCC2C(C)C(=O)OC3OC4(C)CCC1C32OO4 (centres undefined) [Artemesinin], which H1.0 immunofluorescence intensity is on record?
A: 95.9 (inactive)

Q: Cc1sc2c(c1C)C(c1ccc(Cl)cc1)=N[C@@H](CC(N)=O)c1nnc(C)n1-2 was tested. Which H1.0 immunofluorescence intensity did it give?
A: 141 (active)

Q: For CCCN1CC(CSC)CC2c3cccc4[nH]cc(c34)CC21.CS(=O)(=O)O (centres undefined) [Pergolide methanesulfonate], which H1.0 immunofluorescence intensity is on record?
A: 98.1 (inactive)

Q: Which H1.0 immunofluorescence intensity does the source give for CN1Cc2c(ccc3c2OCO3)C2C(O)Cc3cc4c(cc3C21)OCO4 (single isomer, unassigned; (+)) [(+)-Chelidonine] here?
A: 193 (active)

Q: Which H1.0 immunofluorescence intensity does the source give for CC1(CO)C(O)CCC2(C)C1CCC1CC3CC12CCC3(O)CO (centres undefined) [Aphidicolin] here?
A: 108 (inactive)

Q: For CC(C)c1cc2c(c(O)c1O)C1(C(=O)O)CCCC(C)(C)C1CC2 (centres undefined) [Carnosic acid], which H1.0 immunofluorescence intensity is on record?
A: 95.3 (inactive)

Q: Which H1.0 immunofluorescence intensity does the source give for Cl.Oc1ccc2c3c1OC1C(O)CCC4(O)C(C2)N(CC2CCC2)CCC314 (centres undefined) [Nalbuphine hydrochloride] here?
A: 92.6 (inactive)
